In PubChem BioAssay AID651808 (Broad Institute, 2012) one finds max activity (light induction) data, which are given here for 24 compounds.

Where “and” joins values, the source holds several entries; their conditions need not be identical. Equal entries are not always repeated. Records with an inconclusive call do not appear. Calls of active or inactive are those of the source. How the calls were made is not given here.

The nature of one assay: dose response, DH231 delta cqsS, luminescence, dry powder (AID 651808). Particulars: V. cholerae DH231 delta cqsS, luxCDABE luminescence, 6 h; at 80 µM; test 2; stronger effect = higher value.
Regarding `CCCn1nnnc1NCc1ccccc1Cl`, the max activity (light induction) is -58.8% (inactive).

As to `O=C(Cc1ccc(-c2ccccc2)cc1)NC1CCOCC1`, the max activity (light induction) was -9.06% (inactive). Regarding `CCCn1nnnc1NCc1ccc(N2CCCC2)cc1`, the max activity (light induction) is -55.4% (inactive).

Regarding `COc1ccc(CC(=O)NC2CCCC2)cc1`, the max activity (light induction) was -4.11% (inactive). As for `CCC(C)NC(=O)Cc1ccc(-c2ccccc2)cc1` (centres undefined), the max activity (light induction) is -31.1% (inactive). `O=C(Cc1ccccc1Cl)NC1CCCC1`: the max activity (light induction) was -18.1% (inactive).

Turning to `CC(C)c1ccc(CNc2nnnn2C)cc1`, the max activity (light induction) is -24.7% (inactive). Still for that read-out and setting: then `CCCn1nnnc1NCc1ccc(C(C)C)cc1`, with -51.3% (inactive). `O=C(Cc1cccc(OC(F)(F)F)c1)NC1CCCC1`: the max activity (light induction) is -5.92% (inactive). Take `O=C(Cc1cccc(F)c1)NC1CCCC1`: the max activity (light induction) was -4.2% (inactive). Same read-out and setting: then `CCn1nnnc1NCc1ccc(N2CCCC2)cc1`, with -52.6% (inactive); and `CS(=O)(=O)c1ccc(CC(=O)NC2CCCC2)cc1`, with -47.4% (inactive); and `O=C(Cc1ccc(-c2ccccc2)cc1)NC1CCC1`, with -12.2% (inactive). As to `CCC(CC)NC(=O)Cc1ccc(-c2ccccc2)cc1`, the max activity (light induction) was -17.5% (inactive).

Consider `Cn1nnnc1NCc1ccc(N2CCCC2)cc1`, for which the max activity (light induction) is -32.9% (inactive).

On to `O=C(Cc1ccccc1F)NC1CCCC1`, for which the max activity (light induction) was 0.357% (inactive). Turning to `O=C(Cc1ccccc1OC(F)(F)F)NC1CCCC1`, the max activity (light induction) is -14.6% (inactive). The same measure, in the same setting: then `CC(C)NC(=O)Cc1ccc(-c2ccccc2)cc1`, with -26.8% (inactive).

Consider `O=C(Cc1ccc(-c2ccccc2)cc1)NC1CCCC1`, for which the max activity (light induction) was -13.9% (inactive) and -5.11% (inactive). Take `O=C(NCc1ccc(-c2ccccc2)cc1)C1CCCC1`: the max activity (light induction) is -17% (inactive). The same measure, in the same setting: then `O=C(Cc1ccccc1C(F)(F)F)NC1CCCC1`, with -7.17% (inactive); and `CCn1nnnc1NCc1ccc(C(C)C)cc1`, with -41.8% (inactive) and -46.4% (inactive); and `O=C(Cc1ccc(-c2ccccc2)cc1)NC1CCCCC1`, with -14.6% (inactive).

Staying with this assay, now noted: V. cholerae DH231 delta cqsS, luxCDABE luminescence, 6 h; measured here: test 1 replicate run; at 80 µM; test 1; stronger effect = higher value.
Regarding `CCCn1nnnc1NCc1ccc(N2CCCC2)cc1`, the max activity (light induction) is -46.1%. The same measure, in the same setting: then `CCCn1nnnc1NCc1ccc(C(C)C)cc1`, with -24.4%; and `CCn1nnnc1NCc1ccc(N2CCCC2)cc1`, with -42.4%; and `CCn1nnc(NCc2ccc(C)cc2)n1`, with -23%.

Consider `Cn1nnnc1NCc1ccc(N2CCCC2)cc1`, for which the max activity (light induction) was -32.2%.

Consider `CCn1nnnc1NCc1ccc(C(C)C)cc1`, for which the max activity (light induction) was -24.1% and -23.5%.
